Test [1] in a line: ATG_XTT_Cytotoxicity: Cytotoxicity Assessment in the Attagene TRANS-FACTORIAL HepG2 Assay (AID 2283584).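 For AC50: cells exposed to compound for 24 h before reading; active means loss of viability signal versus DMSO baseline.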 In outline: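 HepG2 human liver cells, transiently transfected with multiple GAL4-UAS reporter units, were dosed and read at 24 h by XTT as cell number. Loss of signal was fitted relative to DMSO negative control baseline.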
Test [2] in a line: LTEA_HepaRG_LDH_cytotoxicity: Cytotoxicity Assessment in the Life Technologies and Expression Analysis (LTEA) Assay (AID 2283563).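 For AC50: LDH activity released into spent culture medium as a marker of cell death.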 A digest of the protocol: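 Differentiated human HepaRG cells, plated 48 h beforehand, were switched to serum-free induction medium and exposed for 48 h to eight half-log concentrations (top 100 uM) in 0.5% DMSO. LDH was measured in spent medium; activity was fitted relative to DMSO vehicle.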

Test [3] can be described thus: TOX21_p53_BLA_p2_viability: Viability Assessment in the Tox21 HCT-116 p53 Agonism Beta-lactamase Assay, Phase 2 (AID 2283591).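 Note: compound exposure lasted 16 h at 37 °C; actives lower the ATP signal meaning cytotoxicity.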 A digest of the protocol: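 HCT116 p53-bla cells, 4000/well, dosed after 5 h plating (217-fold dilution of DMSO stocks) and incubated 16 h at 37C. Viability taken as cellular ATP by CellTiter-Glo luminescence after 30 min RT; signal loss marks cytotoxicity.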

Test [4] concerns the target Cellular tumor antigen p53 (Homo sapiens) (UniProt P04637). Nature of the test: TOX21_p53_BLA_p2_ratio: Tox21 HCT-116 p53 Agonism Beta-lactamase Assay, Ratio, Phase 2 (AID 2283592). In outline:
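Ratio endpoint: beta-lactamase cleavage of CCF4-AM, blue (460 nm) over green (530 nm). HCT116 reporter line; 16 h treatment, 37C; substrate 2 h RT.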

The nature of test [5]: TOX21_p53_BLA_p3_viability: Viability Assessment in the Tox21 HCT-116 p53 Agonism Beta-lactamase Assay, Phase 3 (AID 2283593).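 Note: cells exposed to compound for 16 h before reading.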 A digest of the protocol:
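HCT116 cells, 4000/well, dosed 5 h after plating by pin transfer (217-fold dilution from DMSO stock) and incubated 16 h at 37C, 5% CO2. Viability read as ATP luminescence with CellTiter-Glo after 30 min at room temperature.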

The target of test [6] is Cellular tumor antigen p53 (Homo sapiens) (UniProt P04637). Nature of the test: TOX21_p53_BLA_p3_ratio: Tox21 HCT-116 p53 Agonism Beta-lactamase Assay, Ratio, Phase 3 (AID 2283596). In outline: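 Cells were seeded at 4000/well, rested 5 h at 37C, then dosed with DMSO compound solutions (217-fold dilution) for 16 h. CCF4-AM substrate was loaded for 2 h at room temperature, and the 460/530 nm emission ratio was fitted for gain of signal versus DMSO.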
Chain of Cellular tumor antigen p53 (Homo sapiens) (P04637 whole entry, looked up): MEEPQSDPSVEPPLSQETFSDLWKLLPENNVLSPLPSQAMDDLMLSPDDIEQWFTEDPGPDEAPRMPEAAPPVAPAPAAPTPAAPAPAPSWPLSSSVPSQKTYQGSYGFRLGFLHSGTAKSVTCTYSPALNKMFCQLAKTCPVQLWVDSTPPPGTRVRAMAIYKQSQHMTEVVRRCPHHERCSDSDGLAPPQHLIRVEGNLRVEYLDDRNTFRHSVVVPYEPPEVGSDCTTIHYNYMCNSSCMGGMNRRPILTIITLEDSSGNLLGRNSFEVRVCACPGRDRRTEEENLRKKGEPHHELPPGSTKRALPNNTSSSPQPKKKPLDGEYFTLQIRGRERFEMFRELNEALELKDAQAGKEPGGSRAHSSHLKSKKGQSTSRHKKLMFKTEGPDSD

Test [7] can be described thus: TOX21_p53_BLA_p4_viability: Viability Assessment in the Tox21 HCT-116 p53 Agonism Beta-lactamase Assay, Phase 4 (AID 2283597).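 Note: hits lower the luminescence signal meaning cytotoxicity.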 A digest of the protocol: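 Cytotoxicity was inferred from loss of CellTiter-Glo luminescence. HCT116 cells had been dosed with compounds after 5 h plating, incubated 16 h at 37C and 5% CO2, and exposed to the CCF4-AM substrate for 2 h.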
In test [8] the target is Cellular tumor antigen p53 (Homo sapiens) (UniProt P04637). The experiment in a line: TOX21_p53_BLA_p5_ratio: Tox21 HCT-116 p53 Agonism Beta-lactamase Assay, Ratio, Phase 5 (AID 2283599). In outline: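 HCT-116 p53-bla cells (4000/well) plated 5 h, dosed with compound (217-fold DMSO dilution) for 16 h at 37 C; CCF4-AM substrate 2 h at room temperature. Activity is the 460/530 nm emission ratio (405 nm excitation), fitted in gain-of-signal direction versus DMSO.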

Test [9] in a line: TOX21_p53_BLA_p5_viability: Viability Assessment in the Tox21 HCT-116 p53 Agonism Beta-lactamase Assay, Phase 5 (AID 2283600). A digest of the protocol:
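Luciferase-coupled ATP quantitation of cells treated for 16 h (37C, 5% CO2) with test chemicals delivered in DMSO via a 217-fold dilution; 4000 cells/well; reagent incubated 30 min at room temperature before luminescence reading.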

Test [10] deals with Cellular tumor antigen p53 (Homo sapiens) (UniProt P04637). Nature of the test: TOX21_p53_BLA_p4_ratio: Tox21 HCT-116 p53 Agonism Beta-lactamase Assay, Ratio, Phase 4 (AID 2283601). A digest of the protocol: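 HCT-116 p53 beta-lactamase reporter cells (4000/well) preincubated 5 h, then compound (217-fold dilution of DMSO stock) for 16 h at 37C. CCF4-AM substrate added 2 h at room temperature; 460/530 nm emission ratio fitted upward versus DMSO.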

A short description of test [11]: Tanguay_ZF_120hpf_MORT_legacy: (Legacy) Oregon State University Tanguay Lab 120 Hour Post-fertilization zebrafish Assay for Mortality (AID 2283633).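 For AC50: fitted as increase in binary mortality versus DMSO negative control.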 In outline:
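Dechorionated Tropical 5D wild-type zebrafish embryos, one per well from 6 hpf, were statically exposed at 28C in the dark until 120 hpf (0.64% DMSO final). Mortality was scored as present/absent by brightfield microscopy, fitted positively versus DMSO.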

Test [12] is described as follows: Tanguay_ZF_120hpf_YSE_legacy: (Legacy) Oregon State University Tanguay Lab 120 Hour Post-fertilization zebrafish Assay for Yolk Sac Edema (AID 2283634). A digest of the protocol: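 Tropical 5D wild-type embryos, dechorionated with pronase at 4 hpf, were exposed singly from 6 hpf to 120 hpf under static, sealed, dark conditions at 28C with 0.64% DMSO final. Yolk sac edema was scored present/absent by brightfield microscopy.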

The nature of test [13]: Tanguay_ZF_120hpf_AXIS_legacy: (Legacy) Oregon State University Tanguay Lab 120 Hour Post-fertilization zebrafish Assay for Body Axis Malformation (AID 2283635). A digest of the protocol:
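Tropical 5D wild-type zebrafish embryos, dechorionated with pronase at 4 hpf, were placed singly in wells at 6 hpf and exposed statically to test chemical (0.64% DMSO final) at 28C until 120 hpf, then scored by brightfield for body axis defects.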

Test [14] is described as follows: Tanguay_ZF_120hpf_EYE_legacy: (Legacy) Oregon State University Tanguay Lab 120 Hour Post-fertilization zebrafish Assay for Eye Malformation (AID 2283636).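 Note: binary presence or absence of eye malformation scored by brightfield in 120 hpf larvae.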 A digest of the protocol: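 5D wild-type embryos, pronase-dechorionated at 4 hpf; static exposure 6–120 hpf, 28C, dark; DMSO 0.64% final; 5uM trimethyltin chloride positive control. Binary eye-defect scoring at 120 hpf; dead embryos not scored.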

A short description of test [15]: Tanguay_ZF_120hpf_SNOU_legacy: (Legacy) Oregon State University Tanguay Lab 120 Hour Post-fertilization zebrafish Assay for Snout Malformation (AID 2283637). A digest of the protocol:
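Binary brightfield scoring of snout malformation at 120 hpf. Dechorionated 5D wild-type embryos, one per well, static exposure from 6 hpf at 28C, sealed and dark; final DMSO 0.64% (vol/vol), DMSO as baseline; 5uM trimethyltin chloride positive control.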

Test [16] in a line: Tanguay_ZF_120hpf_PE_legacy: (Legacy) Oregon State University Tanguay Lab 120 Hour Post-fertilization zebrafish Assay for Pericardial Edema (AID 2283640). A digest of the protocol:
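Tropical 5D wild-type zebrafish embryos were exposed statically to 120 hpf at 28C, sealed and foil-covered, in 0.64% DMSO final. Pericardial edema was scored present/absent by brightfield microscopy; dead embryos were not scored.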

Test [17] can be described thus: Tanguay_ZF_120hpf_SOMI_legacy: (Legacy) Oregon State University Tanguay Lab 120 Hour Post-fertilization zebrafish Assay for Somite Malformation (AID 2283647). A digest of the protocol:
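Tropical 5D wild-type zebrafish embryos, dechorionated with pronase at 4 hpf, were placed singly at 6 hpf and statically exposed until 120 hpf at 28C in 0.64% DMSO. Somite malformation was scored present/absent by brightfield microscopy versus DMSO.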

Test [18] in a line: Tanguay_ZF_120hpf_OTIC_legacy: (Legacy) Oregon State University Tanguay Lab 120 Hour Post-fertilization zebrafish Assay for Otic Vesicle Malformation (AID 2283639). In outline: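 Wild-type zebrafish larvae, whole-embryo exposure from early stage to 120 hpf at 28C. Binary brightfield scoring of otic vesicle morphology, fitted in the positive direction against the DMSO baseline.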

Test [19] can be described thus: Tanguay_ZF_120hpf_JAW_legacy: (Legacy) Oregon State University Tanguay Lab 120 Hour Post-fertilization zebrafish Assay for Jaw Malformation (AID 2283638). A digest of the protocol: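 Tropical 5D wild-type embryos, dechorionated with pronase at 4 hpf, were placed singly per well at 6 hpf and statically exposed at 28C until 120 hpf (0.64% DMSO final). Jaw malformation scored as present/absent by brightfield microscopy at 120 hpf, analyzed relative to DMSO.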

Test [20] is described as follows: Tanguay_ZF_120hpf_BRAI_legacy: (Legacy) Oregon State University Tanguay Lab 120 Hour Post-fertilization zebrafish Assay for Brain Malformation (AID 2283641). In outline: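 Tropical 5D wild-type zebrafish embryos were exposed statically in sealed, foil-covered plates at 28C until 120 hpf, with 0.64% (vol/vol) final DMSO. Brain malformation was scored present/absent by brightfield microscopy, relative to DMSO baseline.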

Structures are written as SMILES. Several values for one entry are separate records, joined by “and”; a condition that tells them apart may be missing. Equal values may be shown once. Results filed as inconclusive are left out. Some structures have more than one record in an assay (separate samples or runs), and their calls can disagree. Activity calls are given as the source filed them. Rule for the calls: active = hit-call score of the fitted dose curve at least 0.9, where 1 is the maximum; inconclusive = response in the unintended direction; inactive = score below 0.9.

For the molecule `CCC=C(C)C=O`, in [1], the call was inactive.

`NC(=O)c1c(Cl)cccc1Cl`: the molecule was called inactive in test [1].

Broadly, the AC50 is the concentration at which the activity in the assay is half-maximal. As to `O=C(c1ccc(OCCN2CCCCC2)cc1)c1c(-c2ccc(O)cc2)sc2cc(O)ccc12`, the AC50 was 77.4 µM (active) in test [2]; 28.3 µM (active) and 28.6 µM (active) and 34.3 µM (active) in test [1]; 84.9 µM (active) and 71.8 µM (active) and 42.8 µM (active) in [3]; 68.6 µM (active) and 62.8 µM (active) and 36.4 µM (active) in test [4]; 69.8 µM (active) and 74.5 µM (active) and 35.6 µM (active) in [5]; 74.5 µM (active) and 71.4 µM (active) and 26.1 µM (active) in [6]. Besides, the AC50 was 68.2 µM (active) and 68.5 µM (active) and 25.1 µM (active) in test [7]; 72.8 µM (active) and 81.5 µM (active) and 36.2 µM (active) in test [8]; 77.6 µM (active) and 87.9 µM (active) and 41.9 µM (active) in test [9]; 69.6 µM (active) and 69.3 µM (active) and 36.5 µM (active) in [10]. Besides, the outcome in test [1], in test [11], in test [12], in test [13], in test [14] and in test [15] was inactive. Besides, the molecule was classed as inactive in [16] and in test [17].

As for `O=c1cc[nH]cc1`, the result in [1] was inactive.

`CCCC1CCOC(C)S1` (configuration not stated): the molecule was called inactive in test [1].

As to `Cc1cc(O)c(C)c(C)c1O`, the molecule was classed as inactive in test [1].

Consider `CCC(=O)OC/C=C(\C)CCC=C(C)C`, for which the outcome in [1] was inactive.

In the case of `C=C(C)C(=O)OCCOCCOC(=O)C(=C)C`, the call in test [1] was inactive.

Regarding `CC(C)N(c1ccccc1)C(C)C`, the call in [1] was inactive.

As to `c1ccc2c(c1)-c1ccc3ccc4cccc5cc-2c1c3c45`, the result in [1] was inactive.

Regarding `CC=CC(=O)C1=C(C)C=CCC1(C)C`, the result in test [1] was inactive.

For `CC1(C)[C@H](C=C(Cl)Cl)[C@H]1C(=O)OCc1cccc(Oc2ccccc2)c1`, the call in [1] was inactive.

For the molecule `CCCCCCCCCCCCOC(C)=O`, the molecule was called inactive in test [1].

Regarding `CCCCOCC(C)OCC(C)O` (configuration not stated), the result in test [1] was inactive.

On to `CC/C(=C(\c1ccccc1)c1ccc(OCCN(C)C)cc1)c1ccccc1`, for which the AC50 in test [2] is 63.5 µM (active) and 73.5 µM (active); in test [3], 33.7 µM (active) and 69.5 µM (active) and 35.2 µM (active); in test [4], 47.8 µM (active) and 84.4 µM (active) and 43.5 µM (active); in [5], 74.8 µM (active) [middle of 5 runs]; in test [6] it was 86.9 µM (active) [middle of 4 runs]; in test [7] it was 22.9 µM (active) and 46.5 µM (active) and 32.3 µM (active). The AC50 in [8] is 75.4 µM (active) [middle of 4 runs]; in test [9] it was 64.3 µM (active) [middle of 4 runs]; in [10] it was 40 µM (active) and 84.5 µM (active) and 42 µM (active); in test [11], 31.4 µM (active). In addition, the molecule was classed as inactive in test [1], in test [3], in test [4], in test [6], in test [7] and in [10]. Besides, the outcome in test [11], in [12], in test [13], in test [15], in test [18] and in [16] was inactive. The molecule was classed as inactive in [17].

As for `OCC=Cc1ccccc1`, the outcome in test [1] was inactive.

In the case of `CCCC[N+](C)(CCCC)CCCC`, the outcome in [1] was inactive.

Turning to `CCC(CC)CO`, in [1], the result was inactive.

As for `CCCC1CCC(=O)CC1`, the molecule was classed as inactive in test [1].

In the case of `CCCCOCCOCCO`, the outcome in test [2], in test [1], in test [3], in test [4], in test [5] and in test [6] was inactive. In addition, the molecule was called inactive in test [7], in [8], in [9], in test [10], in test [11] and in test [12]. The outcome in test [13], in test [14], in [15], in [19], in [18] and in [16] was inactive. For the same molecule, the call in [20] and in [17] was inactive.

As for `Cc1cc(O)c2c(c1)C(=O)c1cc(O)cc(O)c1C2=O`, the molecule was called inactive in test [1], in [3], in test [5], in test [8], in [9] and in test [10]. Further, the AC50 was 6.55 µM (active) and 13.2 µM (active) in test [4]; 12 µM (active) and 33.3 µM (active) in test [6]; 11.9 µM (active) in test [8].

For the origin of these results see PubChem BioAssay (EPA / NIEHS).
